# According to PubChem BioAssay (Tox21):
# Several values for one entry are separate records, joined by “and”; a condition that tells them apart may be missing. Identical values can stand only once. A number with no mark means an inactive call. Inconclusive results are not listed. Entries that show only a call come without a potency. Activity calls are given as the source filed them. Unless noted, calls come from the whole dose curve; as a rule, active = well fitted curve in the direction sought with a large enough effect in the repeat runs; inconclusive = weak or mixed curves; inactive = no such curve, though single readings can be large; an effect the other way counts as inactive or inconclusive.
# Key:
# Aromatase (Homo sapiens) = Aromatase (Homo sapiens) (UniProt P11511); assay: qHTS assay to identify aromatase inhibitors (AID 743083); note: nearly all actives have a fitted effect of over 55% in size; note: potency is the fitted concentration of half-maximal effect; for activity, negative = inhibition: series mostly up to about 70 µM
# Aromatase (Homo sapiens), sequence (P11511 whole entry, looked up): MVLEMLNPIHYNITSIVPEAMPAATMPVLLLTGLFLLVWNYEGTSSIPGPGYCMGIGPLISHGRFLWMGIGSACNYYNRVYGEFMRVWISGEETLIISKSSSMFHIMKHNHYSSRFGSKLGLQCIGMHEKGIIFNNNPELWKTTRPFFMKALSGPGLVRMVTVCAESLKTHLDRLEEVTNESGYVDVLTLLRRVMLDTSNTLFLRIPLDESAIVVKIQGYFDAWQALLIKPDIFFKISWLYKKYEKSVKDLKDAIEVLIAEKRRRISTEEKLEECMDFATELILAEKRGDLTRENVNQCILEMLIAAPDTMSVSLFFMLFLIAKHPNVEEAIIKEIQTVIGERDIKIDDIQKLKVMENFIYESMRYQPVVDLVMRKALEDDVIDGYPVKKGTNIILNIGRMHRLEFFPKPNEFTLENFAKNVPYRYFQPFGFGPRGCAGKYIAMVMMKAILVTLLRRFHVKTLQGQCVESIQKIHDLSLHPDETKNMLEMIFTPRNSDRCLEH
# [1] = biological target: Aryl hydrocarbon receptor (Homo sapiens) (UniProt P35869); assay: qHTS assay to identify small molecule that activate the aryl hydrocarbon receptor (AhR) signaling pathway (AID 743085);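 note: HG2L7.5c1 human HepG2 liver cells with stably integrated DRE-driven firefly reporter; series mostly up to about 70 µM; nearly all actives have a fitted effect of over 15% in size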
# Aryl hydrocarbon receptor (Homo sapiens), sequence (P35869 whole entry, looked up): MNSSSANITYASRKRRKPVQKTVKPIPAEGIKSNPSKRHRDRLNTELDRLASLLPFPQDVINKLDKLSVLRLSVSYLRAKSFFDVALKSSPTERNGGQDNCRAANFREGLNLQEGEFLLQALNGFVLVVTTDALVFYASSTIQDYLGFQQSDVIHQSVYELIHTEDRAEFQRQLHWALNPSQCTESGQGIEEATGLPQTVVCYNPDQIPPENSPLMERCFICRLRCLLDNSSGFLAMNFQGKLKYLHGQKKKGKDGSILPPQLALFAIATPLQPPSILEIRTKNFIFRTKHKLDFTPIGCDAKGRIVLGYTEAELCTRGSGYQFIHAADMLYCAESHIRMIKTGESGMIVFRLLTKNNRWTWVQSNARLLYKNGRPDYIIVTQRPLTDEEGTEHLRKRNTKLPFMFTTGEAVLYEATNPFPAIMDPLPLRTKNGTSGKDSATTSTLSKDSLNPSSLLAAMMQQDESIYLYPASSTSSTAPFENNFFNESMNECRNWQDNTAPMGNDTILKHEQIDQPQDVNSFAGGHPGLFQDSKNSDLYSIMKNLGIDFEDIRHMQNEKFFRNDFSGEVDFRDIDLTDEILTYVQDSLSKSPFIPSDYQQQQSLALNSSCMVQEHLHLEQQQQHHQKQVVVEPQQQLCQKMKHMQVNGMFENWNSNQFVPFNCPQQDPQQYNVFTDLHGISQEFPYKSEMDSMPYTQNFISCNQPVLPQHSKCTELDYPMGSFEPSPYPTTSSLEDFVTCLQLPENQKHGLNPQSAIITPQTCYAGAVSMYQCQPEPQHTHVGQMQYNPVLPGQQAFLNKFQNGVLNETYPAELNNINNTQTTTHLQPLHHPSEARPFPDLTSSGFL
# Outline: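 Luminescence (ONE-Glo) from a dioxin-responsive-element luciferase reporter in HG2L7.5c1 HepG2 cells after 24 hr compound exposure at 37C; viability measured by CellTiter-Fluor fluorescence beforehand.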
# [2] = qHTS assay to identify small molecule agonists of the estrogen related receptor signaling pathway with the pleiotropic PPARgamma coactivator (PGC) from Tox21 10K library (AID 1224842); note: nearly all actives have a fitted effect of over 15% in size
# Outline: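 Luminescence from One-Glo (30 min, room temperature) measured after PGC/ERR cells had 18 h at 37 C with pinned compound (23 nL in DMSO). Cells had been seeded at 2,000 per well and pre-incubated 6 h.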
# [3] = qHTS assay to identify small molecule agonists of H2AX (AID 1224845; active = well fitted activation curve with a large enough effect in the signal ratio in the repeat runs, not every such curve was filed as active; the % refers to the signal ratio; note: potency is the fitted concentration of half-maximal effect)
# Outline: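 Phospho-H2AX Ser139 measured by HTRF (ex 320 nm; em 665 and 620 nm) after 24 hr antibody incubation. Compounds, 15 concentrations, 0.76% DMSO, were applied to CHO-K1 cells for 3hr at 37C before lysis.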
# [4] = A CellTox Green Cytotoxicity Assay to monitor cytotoxicity in HepG2 cells - 0 hour (AID 1224882); note: nearly all actives have a fitted effect of over 35% in size
# Outline: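 Using 1536-well format, dye-containing HepG2 suspension was seeded, allowed 5 h at 37 C/5% CO2, dosed by pintool with compounds, positive and negative controls, and imaged for fluorescence across 40 h.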
# [5] = qHTS assay to identify small molecule HDAC inhibitors (AID 1259364);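 note: wild-type HCT-116 cells with endogenous class I/II HDAC activity; top concentration of the series differs between compounds; nearly all actives have a fitted effect of over 45% in size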
# Outline: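 Read-out: luminescence of HDAC-Glo I/II reagent, 30 min RT, reflecting class I/II deacetylase activity in whole HCT-116 cells pre-exposed 2 h to DMSO-dissolved compounds.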
# [6] = qHTS assay to identify small molecule agonists of the sonic hedgehog signaling (Shh) pathway (AID 1259368; calls by dose curve;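 note: NIH/3T3-derived 3T3Gli1-Luc cells carrying a stable Gli1-driven firefly luciferase reporter; series mostly up to about 92 µM; nearly all actives have a fitted effect of over 15% in size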)
# Outline: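 A Gli1 transcriptional response element controlled firefly luciferase in 3T3Gli1-Luc cells. Compounds and a positive control were added 4 hr after plating, and cells were incubated a further 24 hr at 37 C before luminescence detection.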
# [7] = Caspase-3/7 induction in HepG2 cells by small molecules, qHTS assay (AID 1346978); note: nearly all actives have a fitted effect of over 15% in size; note: potency is the fitted concentration of half-maximal effect
# Outline: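 Caspase-3/7 induction was measured by Caspase-Glo 3/7 luminescence (30 min, room temperature) after a 17 hr compound exposure of wild-type HepG2 cells seeded at 2,000 per well and pre-incubated 5 hr.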
# [8] = Caspase-3/7 induction in CHO-K1 cells by small molecules, qHTS assay (AID 1346980); note: nearly all actives have a fitted effect of over 15% in size
# Outline: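 Luminescent Caspase-Glo 3/7 read (30min, room temperature) quantified apoptosis induction. Cells were wild-type CHO-K1, treated with compound for 17hr at 37 C and 5% CO2.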
# [9] = biological target: Acetylcholinesterase (Homo sapiens) (UniProt P22303); assay: Acetylcholinesterase (AChE) small molecule antagonists: colormetric cell-based qHTS assay (AID 1347395; calls by dose curve; note: nearly all actives have a fitted effect of over 30% in size)
# Acetylcholinesterase (Homo sapiens), sequence (P22303 whole entry, looked up): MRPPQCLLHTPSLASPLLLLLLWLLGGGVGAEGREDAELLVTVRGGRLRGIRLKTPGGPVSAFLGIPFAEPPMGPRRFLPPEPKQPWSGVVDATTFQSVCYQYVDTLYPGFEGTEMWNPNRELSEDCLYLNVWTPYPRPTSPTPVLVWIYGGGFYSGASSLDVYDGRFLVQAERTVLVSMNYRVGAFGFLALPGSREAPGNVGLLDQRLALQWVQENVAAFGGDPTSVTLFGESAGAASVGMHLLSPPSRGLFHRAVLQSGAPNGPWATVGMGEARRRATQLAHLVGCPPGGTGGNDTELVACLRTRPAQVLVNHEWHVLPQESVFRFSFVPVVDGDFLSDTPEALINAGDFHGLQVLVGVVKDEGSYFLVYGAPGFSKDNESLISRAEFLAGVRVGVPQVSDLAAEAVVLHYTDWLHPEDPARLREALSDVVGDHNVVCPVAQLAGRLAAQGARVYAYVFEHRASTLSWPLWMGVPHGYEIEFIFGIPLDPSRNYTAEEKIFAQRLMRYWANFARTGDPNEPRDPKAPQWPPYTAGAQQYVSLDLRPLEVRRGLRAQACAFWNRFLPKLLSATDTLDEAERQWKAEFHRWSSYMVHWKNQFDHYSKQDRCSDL
# Outline: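 Colorimetric readout: DTNB quantifies thiocholine from acetylthiocholine hydrolysed by endogenous AChE of SH-SY5Y cells (2,000/well, plated overnight). Compound pretreatment 30 min, substrate incubation 90 min, both 37 C.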
# [10] = biological target: Acetylcholinesterase (Homo sapiens) (UniProt P22303); assay: Acetylcholinesterase (AChE) small molecule antagonists: enzyme-based qHTS assay (AID 1347397; calls by dose curve; note: nearly all actives have a fitted effect of over 55% in size); conditions: Potency: AChE enzyme activity inhibition; outcome: AChE enzyme activity inhibition
# Outline: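 rhAChE 50 mU/mL (dispensed) + cpd or DMSO, 30 min RT; add DTNB/acetylthiocholine cocktail, 10 min RT; colorimetric thiocholine readout. qHTS, 1536-well format.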
# [11] = biological target: Acetylcholinesterase (Homo sapiens) (UniProt P22303); assay: Acetylcholinesterase (AChE) small molecule antagonists: fluorescence cell-based qHTS assay (AID 1347398; calls by dose curve; note: nearly all actives have a fitted effect of over 50% in size); conditions: Potency: AChE activity; outcome: AChE activity
# Outline: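 Read-out is Thiolite Green fluorescence at Ex/Em = 490/520 nm, formed by reaction with thiocholine released when cellular AChE in SH-SY5Y cells hydrolyzes acetylthiocholine. Compounds were preincubated 30 min at 37 C before substrate.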
# [12] = biological target: Acetylcholinesterase (Homo sapiens) (UniProt P22303); assay: Acetylcholinesterase (AChE) small molecule antagonists: enzyme-based qHTS assay with human liver microsomes (AID 1347399; calls by dose curve; note: nearly all actives have a fitted effect of over 60% in size); conditions: Potency: qHTS inhibition; outcome: qHTS inhibition
# Outline: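 Recombinant human AChE (50 mU/mL in the enzyme mix) and human liver microsomes (0.25 mg/mL final) were preincubated with compound and NADPH (0.25 mg/mL final) for 30 min at 37 C. Acetylthiocholine/DTNB was then added; thiocholine was read colorimetrically after 10 min at room temperature.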
# [13] = qHTS assay to identify small molecule antagonists of the retinoic acid receptor (RAR) signaling pathway (AID 1159552; note: nearly all actives have a fitted effect of over 50% in size; note: potency is the fitted concentration of half-maximal effect)
# Outline: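 Luminescent RARE reporter read-out in C3RL4 cells: 6 hr co-treatment at 37 C of test compounds with retinol at 1 uM final. Cells plated overnight beforehand; luciferase reagent incubated 30 min at room temperature before reading.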
# [14] = qHTS assay to identify small molecule antagonists of the estrogen related receptor (ERR) signaling pathway - cell viability counter screen (AID 1224818);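 note: series mostly up to about 46 µM; viability measured after 17.5 h of compound exposure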
# Outline: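 After a 6 h pre-incubation, ERR cells were dosed by pin tool with compounds, positive/negative controls or DMSO alone. Following 17.5 h at 37 C and 30 min with CellTiter-Fluor, fluorescence was recorded.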
# [15] = qHTS assay to identify small molecule antagonists of the estrogen related receptor (ERR) signaling pathway (AID 1224819;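 note: luminescence from an ERR-driven luciferase reporter measured with One-Glo reagent; series mostly up to about 46 µM; nearly all actives have a fitted effect of over 50% in size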)
# Outline: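 Luminescence readout (One-Glo, 30 min, RT) of ERR cell line after 18 h compound exposure at 37 C; cells seeded 2,000/well, pre-incubated 6 h, compounds pinned from DMSO stocks.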
# [16] = qHTS assay to identify small molecule agonists of the estrogen related receptor (ERR) signaling pathway (AID 1224820)
# Outline: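 ERR reporter cell line (from NTP), 2,000 cells/well, incubated 6 h before compound addition, then 18 h at 37 C. Luminescence measured 30 min after One-Glo reagent at room temperature.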
# [17] = test system: estrogen-related receptor alpha (ERRalpha) with PGC-1alpha coactivator, human; assay: qHTS assay to identify small molecule antagonists of the estrogen related receptor signaling pathway with the pleiotropic PPARgamma coactivator (PGC) (AID 1224821; calls by dose curve;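 note: series mostly up to about 46 µM; lower luminescence signal means antagonism of PGC/ERR signalling; nearly all actives have a fitted effect of over 50% in size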)
# Outline: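 PGC/ERR reporter cell line, plated 6 h before compound addition, then exposed 18 h at 37 °C. Luciferase activity read by luminescence 30 min after One-Glo addition; decrease indicates antagonism.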
# [18] = qHTS assay to identify small molecule antagonists of the estrogen related receptor signaling pathway with the pleiotropic PPARgamma coactivator (PGC) cell viability counter screen (AID 1224822;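 note: series mostly up to about 46 µM; viability read after 17.5 h compound exposure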)
# Outline: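 PGC/ERR cells were plated at 2,000 per well and allowed 6 h to settle before compound addition. Following 17.5 h at 37 C, CellTiter-Fluor reagent was added and fluorescence was read 30 min later.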
# [19] = qHTS assay to identify small molecule agonists of the estrogen related receptor signaling pathway with the pleiotropic PPARgamma coactivator (PGC) (AID 1224823)
# Outline: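 PGC/ERR reporter cells seeded 6 h, then exposed to compounds (23 nL in DMSO) for 18 h at 37 C. One-Glo luciferase luminescence read after 30 min at room temperature.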
compound,measurement,setting,value
CN1CSC(=S)N(C)C1,Potency,Aromatase (Homo sapiens),4.83 µM (active) and 3.85 µM (active)
same,Potency,[1],inactive
same,Potency,[2],inactive
same,Potency,[3],4.48 µM (active)
same,Potency,[4],inactive
same,outcome,[5],inactive
same,outcome,[6],inactive
same,Potency,[7],7.66 µM (active)
same,outcome,[8],inactive
same,Potency,[9],inactive
same,Potency,[10],inactive
same,Potency,[11],inactive
same,Potency,[12],inactive
Cc1ccc2nc3sc(=O)sc3nc2c1,"activity, negative = inhibition",[13],10.1% [at 19 µM]
same,activation (H2AX phosphorylation),[3],-0.108% [at 31.6 µM]
same,cytotoxicity,[4],0.753% [at 15.8 µM]
same,"activity change, negative = inhibition",[5],-12.7% [at 19 µM]
same,activity change,[6],2.66% [at 18.9 µM]
same,caspase activation,[7],0.305% [at 19 µM]
same,caspase-3/7 activation,[8],-0.994% [at 19 µM]
same,"activity, negative = inhibition",[9],-0.0538% [at 23.6 µM]
same,"activity change, negative = inhibition",[10],0% [at 23.6 µM]
same,"activity change, negative = inhibition",[11],1.71% [at 23.8 µM]
same,"activity change, negative = inhibition",[12],-0.324% [at 23.6 µM]
COc1cc(OC)c(OC)cc1C=O,Potency,Aromatase (Homo sapiens),44.4 µM (active)
same,Potency,[14],inactive
same,Potency,[15],inactive
same,Potency,[16],inactive
same,Potency,[17],inactive
same,Potency,[18],inactive
same,Potency,[19],inactive
same,Potency,[2],inactive
same,Potency,[4],inactive
same,outcome,[5],inactive
same,outcome,[6],inactive
same,Potency,[7],inactive
same,outcome,[8],inactive
same,Potency,[9],inactive
same,Potency,[10],inactive
same,Potency,[11],inactive
same,Potency,[12],inactive
Brc1cc(Br)cc(Br)c1,Potency,[3],inactive
same,Potency,[7],inactive
same,Potency,[9],inactive
same,Potency,[10],inactive
same,Potency,[11],inactive
same,Potency,[12],inactive
CCN(CC)C(=O)Cl,Potency,[2],inactive
same,Potency,[3],inactive
same,Potency,[4],inactive
same,outcome,[5],inactive
same,outcome,[6],inactive
same,Potency,[7],inactive
same,outcome,[8],inactive
same,Potency,[9],inactive
same,Potency,[10],inactive
same,Potency,[11],inactive
same,Potency,[12],inactive
O=[N+]([O-])c1c(Cl)c(Cl)cc(Cl)c1Cl,Potency,[1],inactive
same,Potency,[13],inactive
same,Potency,[14],inactive
same,Potency,[15],inactive
same,Potency,[16],inactive
same,Potency,[17],inactive
same,Potency,[18],inactive
same,Potency,[19],inactive
same,Potency,[2],inactive
same,Potency,[4],inactive
same,outcome,[5],inactive
same,outcome,[6],inactive
same,Potency,[7],inactive
same,outcome,[8],inactive
same,Potency,[9],inactive
same,Potency,[10],inactive
same,Potency,[11],inactive
same,Potency,[12],inactive
O=C(c1ccccc1)C(Cl)Cl,Potency,[13],24.3 µM (active)
same,Potency,[2],inactive
same,Potency,[3],inactive
same,Potency,[4],inactive
same,outcome,[5],inactive
same,outcome,[6],inactive
same,Potency,[7],inactive
same,outcome,[8],inactive
same,Potency,[9],inactive
same,Potency,[10],inactive
same,Potency,[11],inactive
same,Potency,[12],inactive
C[C@]12CC[C@@H](O)C[C@@H]1CC[C@@H]1[C@@H]2CC[C@]2(C)C(=O)CC[C@@H]12,Potency,[3],inactive
same,Potency,[4],inactive
same,outcome,[5],inactive
same,outcome,[6],inactive
same,Potency,[7],inactive
same,outcome,[8],inactive
COCCOC(=O)c1ccccc1C(=O)OCCOC,Potency,Aromatase (Homo sapiens),inactive
same,Potency,[1],inactive
same,Potency,[13],inactive
same,Potency,[7],inactive
same,Potency,[9],inactive
same,Potency,[10],inactive
same,Potency,[11],inactive
same,Potency,[12],inactive
Oc1c(I)cc(I)cc1I,Potency,[2],inactive
same,Potency,[3],inactive
same,Potency,[4],inactive
same,outcome,[5],inactive
same,outcome,[6],inactive
same,Potency,[7],inactive
same,outcome,[8],inactive
same,Potency,[9],inactive
same,Potency,[10],inactive
same,Potency,[11],inactive
same,Potency,[12],inactive
